The subject of the assay is HFF. Description: cell viability relative to DMSO control; higher = less cytotoxic. As to conditions: 1 µM; 72 h. As to the method: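 Single-dose cytotoxicity screen of the MMV Pandemic Response Box at 1 uM on human foreskin fibroblasts (HFF), 72 h at 37 C. Viability measured by MTT (OD 550 nm) and normalised to the DMSO control (% survival).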
A word on the cell viability: it is a per cent measure of how many cells are alive, often set against a control. `COc1ccc(SC(=O)N[C@H](CCC(=O)O)C(=O)O)cc1` showed a cell viability of 59.7%. In the case of `COC(=O)Nc1nc2cc(Sc3ccccc3)ccc2[nH]1` it was 71.9%; in that of `c1ccc(Cn2c(-c3ccccn3)nc3ccccc32)cc1`, 63.2%. With `CCCCCOc1ccc(/C=C2\Oc3c(ccc(O)c3O)C2=O)c(O)c1` the figure was 69.6%; with `CN(Cc1ccc(C(C)(C)C)cc1)Cc1cccc2ccccc12`, 62.8%; with `NS(=O)(=O)c1ccc(NC(=O)NC(c2ccccc2)c2ccccc2)cc1`, 72.8%. In the case of `COc1ccc2cc3[n+](cc2c1OCCN(CCn1cncn1)Cc1ccc(F)cc1F)CCc1cc2c(cc1-3)OCO2` it was 61.3%; in that of `OCCCCn1cnc2c(O)nc(NCc3ccc(Cl)c(Cl)c3)nc21`, 62.2%; in that of `CC1(C)Cc2c(C#N)c(SCCc3ccccc3)nc(N3CCOCC3)c2CO1`, 81.4%. Turning to `Cc1cc(Nc2ccc(F)cc2)nc(SCc2nc3ccccc3[nH]2)n1`, the cell viability is 66%.

`O=c1cc(NCCCN[C@@H]2CCOc3c(Br)cc(Br)cc32)[nH]c2ccsc12` had a cell viability of 79.4%. With `O=C(NCCN1CCCCC1)c1cccc(C(F)(F)F)c1` the figure was 70.6%. In the case of `C=C(C)[C@@H]1CC[C@]2(C(=O)O)CC[C@]3(C)[C@H](CC[C@@H]4[C@@]5(C)CC[C@H](O)C(C)(C)[C@@H]5CC[C@]43C)[C@@H]12` it was 69.3%; in that of `C[C@H]1CC[C@@]2(O)C(C)(C)[C@@H]3CC[C@@]2(C)[C@H]1C3`, 65.2%; in that of `O=C(Nc1cccc(C2=NCCN2)c1)c1ccc(-c2ccc(C(=O)Nc3cccc(C4=NCCN4)c3)cc2)cc1`, 63.4%.

`Nc1nnc(-c2ccc(Cl)cc2)s1` came in with a cell viability of 62.7%. For `Nc1nc(O)c(Br)c(-c2cccc(Cl)c2)n1`, the cell viability is 61.7%. With `OB1OCc2cc(Cl)ccc21` the figure was 68.1%. With `Cc1c(N)cccc1Cn1ccc(OCCc2cccs2)cc1=O` the figure was 60.5%; with `CS(=O)(=O)c1ccc(Oc2ccc(Cl)cc2)cc1`, 69.7%; with `CC(C)(C)c1ccc(C(Cn2cccc(C(F)(F)F)c2=O)NC2Cc3ccccc3C2)cc1` (stereo not given), 67.8%. With `Clc1cc(Cl)c2c(c1)CCc1ccccc1C2n1ccnc1` (stereo not given) the figure was 80.7%; with `C[C@H](NC(CC(=O)c1ccccc1C(F)(F)F)C(=O)O)c1ccccc1` (stereo not given in full), 63.6%. As for `COc1ccc(OCc2ccc(COc3c(Cl)cccc3Cl)cc2)c(Cl)c1`, the cell viability is 60.4%.

In turn, `Oc1cccc(C(Nc2nccs2)c2ccc3cccnc3c2O)c1` (stereo not given) registered a cell viability of 72%. In the case of `CC(C)(C)c1ccc(Oc2ccc(N)cc2)cc1` it was 68.3%. With `Cc1cc(CCCOc2c(C)cc(-c3noc(C(F)(F)F)n3)cc2C)on1` the figure was 65.5%; with `CC(C)c1ccc(COc2cccc(-c3cc([S+](C)[O-])c(C#N)c(=O)[nH]3)c2)cc1` (stereo not given), 76.9%. In the case of `Cc1nc2ccc(Cl)cc2c(-c2ccccc2)c1CC(=O)O` it was 77%; in that of `COc1cc(Cc2cnc(N)nc2N)c2c(c1OC)OC(C1CC1)C=C2` (stereo not given), 74.3%; in that of `C[C@@H](c1nc(-c2ccc(C#N)cc2)cs1)[C@](O)(Cn1cncn1)c1ccc(F)cc1F`, 62.9%.

Compound `Nc1nc2c(ncn2/C=C2/CC2(CO)CO)c(=O)[nH]1` yielded a cell viability of 63.8%. With `Oc1c(C(Nc2ccccn2)c2ccccc2)ccc2cccnc12` (stereo not given) the figure was 69.9%.

Take `NC(=O)c1nccn([C@@H]2O[C@H](CO)[C@@H](O)[C@H]2O)c1=O`: the cell viability was found to be 72.5%. Compound `O=C(NN1C(=O)[C@@H]2[C@@H]3C=C[C@@H]([C@H]4C[C@@H]34)[C@@H]2C1=O)c1ccc(C(F)(F)F)cc1` came in with a cell viability of 71.8%. For `CCc1cc(O)c(Oc2cccnc2N)cc1F`, the cell viability was found to be 65.5%. Compound `CN(C)c1[nH]c(=O)ncc1F` came in with a cell viability of 72%. Regarding `CCOCc1nc2c(N)nc3ccccc3c2n1CC(C)(C)O`, the cell viability worked out at 70.5%. With `COc1ccc(NC(=O)CC2Sc3ncnn3C2=O)cc1` (stereo not given) the figure was 73.4%. With `CC[C@H](NC(=O)[C@H](C)NC)C(=O)N1C[C@@H](O)C[C@H]1Cc1c(-c2[nH]c3cc(F)ccc3c2C[C@@H]2C[C@H](O)CN2C(=O)[C@H](CC)NC(=O)[C@H](C)NC)[nH]c2cc(F)ccc12` the figure was 31.2%.

For the origin of these results see the supplement of paper PMC10941209.
